High-throughput results from PubChem.
Cruzain noTriton: qHTS Assay for Promiscuous and Specific Inhibitors of Cruzain (without detergent); purified cruzain, Z-FR-AMC fluorescence, no detergent; AID 1476, 2009; 2.3% of 200,000 active; Potency, µM, without a hit: max response, negative = inhibition, hits mostly inhibitors;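 note: plate controls were enzyme without inhibitor for no effect and buffer without enzyme for full effect; nearly all actives have a fitted effect of over 40% in size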
Target sequence (P25779 123-467 limits assumed): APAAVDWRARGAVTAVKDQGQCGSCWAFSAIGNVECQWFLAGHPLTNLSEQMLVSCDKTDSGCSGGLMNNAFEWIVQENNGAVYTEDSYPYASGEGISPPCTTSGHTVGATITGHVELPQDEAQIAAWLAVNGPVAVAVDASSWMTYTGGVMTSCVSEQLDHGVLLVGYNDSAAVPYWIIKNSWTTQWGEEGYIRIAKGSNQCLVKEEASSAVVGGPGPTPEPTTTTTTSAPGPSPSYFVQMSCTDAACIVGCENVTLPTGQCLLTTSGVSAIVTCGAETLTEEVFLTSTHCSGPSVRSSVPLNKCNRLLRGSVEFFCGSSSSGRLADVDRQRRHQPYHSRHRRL
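Purified cruzain at 1.5 nM, pre-incubated 15 min with compound at room temperature in 100 mM sodium acetate pH 5.5, 5 mM DTT, 0.00005% Triton X-100. Reaction started with 2 uM Z-FR-AMC; AMC fluorescence increase over 60 s gives rate.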
Cruzain Triton: qHTS Assay for Promiscuous and Specific Inhibitors of Cruzain (with detergent). AID 1478, 2009. purified cruzain, Z-FR-AMC fluorescence, 0.01% Triton. Cruzipain (Trypanosoma cruzi), P25779. 0.43% of 200,000 active. Potency, µM, inactives show max response, negative = inhibition, most hits filed as inhibitors;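 note: plate controls were neutral wells for no effect and buffer without enzyme for full effect; nearly all actives have a fitted effect of over 40% in size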
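Detergent-containing run (0.01% Triton X-100) in acetate buffer pH 5.5 with 5 mM DTT: enzyme at 1.5 nM final, 15 min compound preincubation at room temperature, then 2 uM Z-FR-AMC substrate. Activity taken as 60 s fluorescence increase at 360/450 nm.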
Starred values were filed as active, the others as inactive; ? = inconclusive. Sampled rows, rich in hits. Any-hit rate of the full collection: about 2.5%. Calls come from the whole dose curve; as a rule, active = well fitted curve in the direction sought with a large enough effect; inconclusive = small, poorly fitted or top-dose-only effect, or another doubt; inactive = no such curve, though single readings can be large; an effect the other way counts as inactive or inconclusive. Potency is the fitted concentration of half-maximal effect.

SMILES	Cruzain noTriton	Cruzain Triton
CCN(C(=O)c1c(C)oc2ncnc(N3CCCCC3)c12)c1cc(C)ccc1C	0%	1%
CN(C)CCCNc1c2c(nc3ccc(Cl)cc13)CCCC2	4%	3%
Cc1csc2nc(COC(=O)CNC(=O)c3ccccc3)cc(=O)n12	2%	-8%
CC(C)C[C@@H](CC(=O)N[C@@H](CCC(=O)O)CC(=O)O)NC(=O)[C@@H]1CCCC[C@H]1NC(=O)C[C@H](CCCN)NC(=O)C[C@H](CO)NC(=O)[C@@H]1CCCC[C@H]1N	11%	3%
COC(=O)c1ccccc1NC(=O)Cc1nc(-c2ccccc2)sc1-c1ccc(C)cc1	25µM*	-4%
COCCn1c(=O)c(-c2ccc(Cl)cc2)nc2cnc(N3CCNCC3)nc21	?	-5%
O=Nc1ccc(Nc2ccccc2)cc1	7.9µM*	7.1µM*
COc1ccc(NC(=O)c2ccc3ccccc3n2)cc1S(=O)(=O)Nc1ccccc1Cl	13µM*	-2%
CCOCCc1nn2c(=O)cc(COC(=O)c3ccccc3NC(=O)C3CCCCC3)nc2s1	10%	-1%
Cc1nn(C)c(Cl)c1S(=O)(=O)N[C@@H](c1ccccc1)[C@]1(C)C[C@H]1[C@@H](C)C(=O)Nc1ccc2ccccc2c1	16%	-4%
CCc1ccc2[nH]c(=O)c(CN(Cc3ccccc3)Cc3nnnn3Cc3ccco3)cc2c1	6%	-12%
COc1ccc(-n2c(CNc3ccc(C)cc3)nnc2SCC(=O)Nc2nc(-c3ccccc3)cs2)cc1	6.3µM*	2%
COc1cc(Nc2nc(SCC(=O)c3ccc(Cl)c(Cl)c3)nc3ccccc23)cc(OC)c1	6.3µM*	1%
CCN(c1ccccc1)S(=O)(=O)c1ccc(Cl)c(NC(=O)COC(=O)c2cccc(OC)c2O)c1	?	-4%
O=C(c1ccc2nc(-c3ccco3)c(-c3ccco3)nc2c1)N1CCN(c2ccccc2)CC1	-2%	?
Cc1ccc(NC(=O)Cn2c(=O)nc(-c3ccccc3F)c3cc(Cl)ccc32)c(Br)c1	13%	-4%
COc1ccc(CNc2ncnc3c2c(-c2ccccc2)cn3-c2ccccc2)cc1	6%	1%
Cc1cccc(NC(=O)CSc2nnc([C@@H](N)Cc3c[nH]c4ccccc34)o2)c1C	13µM*	13µM*
Cc1ccc2c(CN3CCN(S(=O)(=O)/C=C/c4ccccc4)CC3)cc(=O)oc2c1	25µM*	-2%
CCCN(CCC)c1nc(N)nc(-c2cc(Cl)ccc2OC)n1	?	-5%
CCc1ccc(-c2cc(-c3n[nH]c(=S)n3CC)c3ccccc3n2)cc1	16µM*	-3%
Cc1cc(Cl)ccc1OC(C)C(=O)Nc1ccc(S(=O)(=O)Nc2cnc3ccccc3n2)cc1 (configuration not stated)	?	25µM*
O=C(COC(=O)c1ccc(-c2ccc([N+](=O)[O-])cc2)o1)NC(=O)NC1CCCCC1	?	-13%
COc1cc(Nc2nc(SCc3cccc(Cl)c3)nc3ccccc23)cc(OC)c1	20µM*	0%
O=c1c(C(c2ccccc2)c2c(O)sc3ccccc3c2=O)c(O)sc2ccccc12	?	25µM*
SMILES	Cruzain noTriton	Cruzain Triton
CN(C)S(=O)(=O)c1cccc(NC(=O)COC(=O)c2cc(-c3cccc(Br)c3)nc3ccccc23)c1	10µM*	-1%
O=C(CNC(=O)c1ccc(F)cc1)OCc1cc(=O)n2ccsc2n1	0%	-7%
CCN(CC)c1ccc(-c2nn3c(-c4n[nH]c5c4CCC5)nnc3s2)cc1	0%	-2%
Cc1noc(C)c1C(=O)N1CCC2(CCCN(C(=O)Nc3cccc(F)c3)C2)CC1	0%	0%
CS(=O)(=O)N1CCc2cc(C(=O)NCc3ccccc3)ccc21	-6%	2%
O=C(c1ccc(F)cc1)n1ccc(-c2cnc(-c3ccccc3)s2)n1	6.3µM*	3%
CC(=O)Nc1ccc(NC(=O)C(C)OC(=O)/C=C/c2cn(-c3ccccc3)nc2-c2cccnc2)cc1 (configuration not stated)	?	-9%
CC(=O)NCCNc1ncnc2ccc(-c3ccccc3C#N)cc12	-2%	-2%
Cc1cccc(N2CCN(C(=O)c3ccc(Cl)c(S(=O)(=O)NCc4ccco4)c3)CC2)c1C	-11%	-5%
CN(C)C1C(=O)C(C(N)=O)C(=O)C2(O)C(=O)C3C(=O)c4c(O)cccc4C(C)(O)C3C(O)C12 (configuration not stated)	-7%	-2%
O=C(COC(=O)c1ccc(O)cc1)Nc1ccc(Cl)cc1C(=O)c1ccccc1	-12%	-11%
COc1ccc(CNC(=O)CN2C(=O)C3CCCN3c3ncc(Cl)cc32)cc1 (configuration not stated)	-26%	-3%
O=C(COC(=O)c1cc([N+](=O)[O-])ccc1NCc1ccccc1)NC1CCCc2ccccc21 (configuration not stated)	25µM*	2%
COCC(C)NC(C(=O)Nc1ccc(C)c(Cl)c1)c1ccccc1 (configuration not stated)	-2%	0%
CCCN(CCC)C(=O)c1c[nH]c2ccc(S(=O)(=O)N(C)c3ccc(Cl)cc3)cc2c1=O	-1%	1%
COc1ccccc1CNc1ccc(-c2nc(C)no2)cc1[N+](=O)[O-]	20µM*	-4%
O=C(Nc1nc2ccc(Cl)cc2s1)c1ccco1	?	-3%
O=C(CSc1ncnc2c1cnn2-c1ccccc1)Nc1ccc2c(c1)OCO2	-7%	2%
COc1ccc(NC(=O)c2cc(C)nc3ccccc23)cc1S(=O)(=O)Nc1ccccc1Cl	?	-7%
Cc1[nH]c2c(ccc3ccccc32)c1C1C(CCN)C1(C)C (configuration not stated)	10µM*	-2%
Cc1cccc(NC(=O)Nc2nnc(N(C)Cc3ccccc3)s2)c1	5%	-8%
CCn1c(C)c(C)c2cc(C(=O)NCc3ccc(OC(C)C)cc3)ccc21	-4%	-6%
O=C(N/N=C/c1c[nH]c2ccccc12)c1cc(-c2ccccc2)n[nH]1	3%	-13%
CCOC(=O)c1ccc(-n2c(CCC(=O)O)ccc2-c2ccc(Br)cc2)cc1	27%	-15%
COCCn1c(=NC(=O)c2sc3ccccc3c2Cl)sc2cc(S(N)(=O)=O)ccc21	6%	-15%
SMILES	Cruzain noTriton	Cruzain Triton
O=C(Nc1ccc(C(=O)OCc2cc(=O)n3nc(C4CC4)sc3n2)cc1)c1cccc(F)c1	-8%	2%
CC(C)c1ccc(Nc2cc(C(=O)NCc3cccs3)c3ccccc3n2)cc1	10µM*	-3%
N/C(CC/C(N)=N/O)=N\O	0%	0%
O=C1C(Cl)=C(N2CCOCC2)C(=O)N1c1ccccc1Cl	-26%	?
FC(F)(F)c1cc(-c2ccccc2)nc(NC2CCCC2)n1	-6%	-1%
COc1ccc2c(c1)c1c(c(=O)n(-c3ccccc3C)c(=O)n1CC(=O)Nc1c(C)cccc1C)n2C	14%	1%
CN(C)c1ccc(C(=O)c2ccc(N(C)C)cc2)cc1	-15%	-10%
Cc1ccc2nc(NNC(=O)c3ccc(S(=O)(=O)N4CCc5ccccc5C4)cc3)sc2c1	25µM*	4%
COC(=O)Cn1c(=NC(=O)c2nc3ccccc3s2)sc2cc(S(C)(=O)=O)ccc21	17%	-8%
CCOc1ccc(C(=O)Nc2ccc(C(=O)OCc3cc(=O)n4c(C)csc4n3)cc2)cc1	8%	0%
CC[n+]1c(/C=C/N(C)c2ccccc2)sc2ccc(Cl)cc21	-16%	-10%
